# Measured values reported in the supplement of paper PMC12067926.
# Unmarked numbers belong to inactive results.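 The calls were made as follows: active = growth AUC significantly below the DMSO wells by Dunnett test; inactive = the rest.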
# Assays:
# Test in all cases: relative growth (AUC of 72 h growth curve relative to DMSO control, dAUC) (ratio); higher = more growth (less inhibition), active = hit call of the paper
# Settings in all cases: 20 µM
# [1] = test system: Aeromonas 1 (Aeromonas sp. AE235)
# How it was run: (§1)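 Each chemical was tested at 20 µM (1% DMSO) in 96-well plates seeded with a 1:100 dilution of cultures grown to carrying capacity in Luria–Bertani medium. These were isolates from Icelandic stream sediments and Silwood Park soil, as well as whole sediment communities. A plate reader took A600 readings hourly over 72 h, and three biological replicates were averaged. Relative growth (dAUC) is the spline-integrated area under the growth curve relative to the mean of the DMSO controls.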
# [2] = test system: Aeromonas 2 (Aeromonas sobria)
# How it was run: as §1
# [3] = test system: Aeromonas 3 (Aeromonas popoffii)
# How it was run: as §1
# [4] = test system: Argrobacterium 1 (Agrobacterium sp.)
# How it was run: as §1
# [5] = test system: Arthrobacter 1 (Arthrobacter humicola)
# How it was run: as §1
# [6] = test system: Arthrobacter 2 (Arthrobacter humicola)
# How it was run: as §1
# [7] = test system: Arthrobacter 3 (Arthrobacter sp.)
# How it was run: as §1
# Community 10 = test system: Community 10
# How it was run: as §1
# Community 4 = test system: Community 4
# How it was run: as §1
# Community 6 = test system: Community 6
# How it was run: as §1
Structure (SMILES),relative growth [1],relative growth [2],relative growth [3],relative growth [4],relative growth [5],relative growth [6],relative growth [7],relative growth (Community 10),relative growth (Community 4),relative growth (Community 6)
CCc1cnc(C2=NC(C)(C(C)C)C(=O)N2)c(C(=O)O)c1 (stereo unspecified),0.969,0.981,1,0.95,0.895,0.959,0.932,1.1,1.03,1.04
CNC(=O)CSP(=S)(OC)OC,0.944,0.984,0.967,1.02,1.04,0.992,0.978,0.887,0.765,0.957
CNC(=O)c1cc(Cl)cc(C)c1NC(=O)c1cc(Br)nn1-c1ncccc1Cl,1.01,1.05,1.03,0.963,1.08,0.758,1.02,1.14,1.09,1.07
Cc1cc(C)c(C2=C(OC(=O)CC(C)(C)C)C3(CCCC3)OC2=O)c(C)c1,1.09,0.978,1.05,1.11,0.927,0.864,0.789,,1.19,0.917
CC1(C)C(C(=O)OC(C#N)c2cccc(Oc3ccccc3)c2)C1(C)C (stereo unspecified),0.986,0.989,1.08,1.09,1.1,0.685,0.704,0.908,1,1.03
COP(=S)(OC)Oc1nc(Cl)c(Cl)cc1Cl,1.04,1.02,1.01,1.05,0.769,0.312 (active),0.646 (active),0.856,0.867,0.987
COC(=O)c1ccccc1S(=O)(=O)NC(=O)Nc1nc(C)nc(OC)n1,1.02,1.01,1.07,0.964,1.16,1.14,1.01,1.23,1.16,1.12
CCC(=O)Nc1ccc(Cl)c(Cl)c1,0.948,0.953,0.955,0.923,1.12,1,1.02,0.919,1.07,1.01
CC(C1CC1)C(O)(Cn1cncn1)c1ccc(Cl)cc1 (stereo unspecified),0.97,0.942,0.964,1.09,0.89,0.961,0.944,1.02,1.01,1.02
CC[C@H](C)C1O[C@]2(C=C[C@@H]1C)C[C@@H]1C[C@@H](C/C=C(\C)[C@@H](O[C@H]3C[C@H](OC)[C@@H](O[C@H]4C[C@H](OC)[C@H](NC)[C@H](C)O4)[C@H](C)O3)[C@@H](C)/C=C/C=C3\CO[C@@H]4[C@H](O)C(C)=C[C@@H](C(=O)O1)[C@]34O)O2 (stereo partly specified),1.08,0.923,0.979,1.11,0.108 (active),0.00328 (active),0.324 (active),0.9,0.787,0.509 (active)
CCOP(=S)(OCC)Oc1cc(C)nc(C(C)C)n1,0.987,0.964,0.98,1.16,0.981,0.834,0.888,0.743,0.904,0.958
CC(C)CC(C)c1sccc1NC(=O)c1cn(C)nc1C(F)(F)F (stereo unspecified),0.935,0.946,0.994,0.855,0.87,0.885,0.936,0.715,0.78,0.806
N#CC(CCc1ccc(Cl)cc1)(Cn1cncn1)c1ccccc1 (stereo unspecified),0.938,0.936,1.01,0.968,0.81,0.555 (active),0.666 (active),1.09,0.946,0.958
CCNC(=O)NC(=O)/C(C#N)=N/OC,0.983,0.967,0.988,1.01,0.901,0.894,0.975,1.03,0.963,1
C[N+](C)(C)CCCl,0.996,0.944,0.977,1.01,1.05,1,0.987,0.819,0.978,0.92
CC1=NNC(=O)N(/N=C/c2cccnc2)C1,1.04,1.04,1.04,0.954,1.13,1.13,1.05,0.983,1.1,1.14
CC(Oc1ccc(Oc2ncc(C(F)(F)F)cc2Cl)cc1)C(=O)O (stereo unspecified),0.952,0.974,0.959,0.969,1.08,1.03,1.08,0.793,1.02,0.947
CCCCOC(=O)[C@H](C)Oc1ccc(Oc2ccc(C#N)cc2F)cc1,1.04,1.07,1.05,1.11,1.11,0.875,0.882,0.88,1.03,1.03
CNC(=O)Oc1cccc2ccccc12,0.941,0.918,0.921,1.09,0.924,1.07,1.14,0.847,0.976,1.01
Cc1nc(N(C)C)nc(OC(=O)N(C)C)c1C,0.991,0.948,0.968,0.962,0.924,0.847,0.932,0.979,0.871,0.942
O=[N+]([O-])/N=C1\NCCN1Cc1ccc(Cl)nc1,0.99,0.99,0.999,0.959,0.949,1.06,0.929,1.23,1.11,1.11
CN(C)C(CSS(=O)(=O)O)CSS(=O)(=O)O,0.987,0.976,0.992,0.997,1.02,1.04,1.04,0.835,1.04,0.914
O=[N+]([O-])c1cc(C(F)(F)F)c(Cl)c([N+](=O)[O-])c1Nc1ncc(C(F)(F)F)cc1Cl,1.04,0.00203 (active),0.00448 (active),0.0123 (active),0.035 (active),0.0116 (active),0.0138 (active),0.534 (active),0.614 (active),0.498 (active)
O=C(Nc1ccc(F)cc1F)c1cccnc1Oc1cccc(C(F)(F)F)c1,1.03,0.98,1.01,1.02,1.06,1,1.07,0.942,1.08,0.987
COCC(=O)N(c1c(C)cccc1C)[C@H](C)C(=O)OC,0.971,1.01,1.02,1,0.981,1.03,1.04,0.999,1.21,1.08
COCc1cnc(C2=NC(C)(C(C)C)C(=O)N2)c(C(=O)O)c1 (stereo unspecified),0.932,0.973,1,1,0.954,1.01,0.931,0.96,0.84,0.937
CCOc1ccc(C(C)(C)COCc2cccc(Oc3ccccc3)c2)cc1,1.01,1.02,1.02,1.04,1.01,0.801,0.816,,0.901,0.979
COP(=S)(OC)Oc1ccc(SC)c(C)c1,1.02,0.974,1.03,1.05,1.17,0.942,1.01,,0.985,1.05
CC1COC(Cn2cncn2)(c2ccc(Oc3ccc(Cl)cc3)cc2Cl)O1 (stereo unspecified),1.08,1.03,1.02,1.04,0.741,0.223 (active),0.348 (active),,1.2,1.06
